Hits are enriched below; roughly 21% of the tested compounds scored in any of these assays.
NS1 inh = qHTS Assay for Inhibitors of Influenza NS1 Protein Function | Potency, µM (series often up to 46.1 µM), inactives show top-dose activity, positive = more growth | 270,000 compounds, 0.4% hits | AID 2326, 2010; note: potency is the fitted concentration of half-maximal effect; actives are rising curves; nearly all actives have a fitted effect of over 50% in size
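A cell-based growth assay was used: compounds that relieve NS1-induced slow growth of budding yeast raise OD600. Assay medium was yeast nitrogen base with ammonium sulphate and -URA supplement, pH 6.0, with 2% galactose.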
Pf growth 96h = Primary qHTS for delayed death inhibitors of the malarial parasite plastid, 96 hour incubation; P. falciparum luciferase reporter growth, 96 h; 320,000 compounds, 6.9% hits; Potency, µM (doses to about 28.7 µM), for the others: at the highest dose activity change, negative = inhibition, actives largely listed as inhibitors; active = well fitted inhibition curve with a large enough effect; inconclusive = small, poorly fitted or top-dose-only effect, or another doubt; inactive = no such curve, though single readings can be large or run the other way; note: potency is the fitted concentration of half-maximal effect; % is set by controls: 0 for no effect and ±100 for the full control effect
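96 h incubation, 37 C, 5% CO2, of luciferase-reporter P. falciparum-infected RBCs (2% hematocrit, 0.05% parasitemia final) with test compounds; endpoint luminescence.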
SARS PLP yeast = qHTS of Yeast-based Assay for SARS-CoV PLP; 330,000 compounds, 0.19% hits; S. cerevisiae expressing SARS-CoV PLpro, growth rescue; Potency, µM (series often up to 32.9 µM), inactives show at the top dose activity, positive = growth rescue, most hits filed as activators; note: potency is the fitted concentration of half-maximal effect; 0% is about no effect; nearly all actives have a fitted effect of over 55% in size
Shiga inhibitor = A qHTS for Small Molecule Inhibitors of Shiga Toxin | Vero cells, Shiga toxin protein synthesis inhibition reporter | inhibition, % at 38.7 µM | 290,000 compounds, 9.2% hits; in the data active = inhibition mostly above about 28%, no sharp cut-off; inactive = mostly below about 43%; note: 0% is about no effect
Pf growth 48h = Primary qHTS for delayed death inhibitors of the malarial parasite plastid, 48 hour incubation | P. falciparum luciferase growth in erythrocytes, 48 h | Potency, µM (titrated, usually from 28.7 µM), for inactives: top-dose activity change, negative = inhibition, hits mostly inhibitors | 310,000 compounds, 5.9% hits | AID 504832, 2011; active = well fitted inhibition curve with a large enough effect; inconclusive = small, poorly fitted or top-dose-only effect, or another doubt; inactive = no such curve, though single readings can be large or run the other way; note: potency is the fitted concentration of half-maximal effect; % is set by controls: 0 for no effect and ±100 for the full control effect
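Here the parasites carry a stable luciferase gene and grow inside erythrocytes in Albumax-based RPMI medium with compound for one erythrocytic cycle. Activity is scored as loss of luminescent signal.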
CHX counter = Cycloheximide Counterscreen for Small Molecule Inhibitors of Shiga Toxin | cell reporter, cycloheximide protein synthesis inhibition counterscreen | max response, % | 300,000 compounds, 12% hits | AID 2314, 2010; in the data active = max response mostly above about 13%, no sharp cut-off; inactive = mostly below about 14%; note: read at 38.3 µM for the half of the compounds with a filed dose; 0% is about no effect
* marks the source's active call; other numbers are inactive results; i = inactive; ? = inconclusive; · = not tested or not shown; + = active, no number; [ ] = dose if it differs, or a comment. Unless noted, calls come from the whole dose curve.

SMILES	NS1 inh	Pf growth 96h	SARS PLP yeast	Shiga inhibitor	Pf growth 48h	CHX counter
COc1ccccc1CNC(=O)c1cc(C)nn1-c1ccccc1	2%	-2%	1%	-15	-1%	-2
CCOCCCn1c(SCC(=O)Nc2ccc(NC(C)=O)cc2)nc2ccccc2c1=O	-3%	?	-2%	-7	-13%	-2
Cc1cc(NC(=O)Cn2c(=O)n(Cc3ccccc3)c(=O)c3ccccc32)no1	3%	0%	3%	9	9.3µM*	7
Cc1cc2nccc(-c3ccc(Cl)cc3Cl)n2n1	-1%	-2%	0%	2	15%	2
CC1Oc2ccccc2OC1C(=O)Nc1nccs1 (stereo unspecified)	-8%	5%	1%	25	4%	18*
CCOC(=O)N1CCC(NC(=O)c2ccc3c(Cl)c4c(nc3c2)CCCC4)CC1	27%	-12%	-17%	-13	-30%	-2
C/C(CC(=O)Nc1ccc2c(c1)OCCO2)=N\NC(=O)c1cccc(O)c1	2%	?	-7%	84*	28%	33*
COc1cccc(NC(=O)c2ccc(-n3cnnn3)cc2)c1	1%	4.1µM*	-2%	29	18%	7
O=C(OCC(=O)C12CC3CC(CC(C3)C1)C2)c1ccccn1	-10%	49%	3%	-10	19%	13
CCCCOC(=O)C1=C(C)NC(=O)NC1c1ccc(N(C)C)cc1 (stereo unspecified)	-2%	176%	3%	-7	18%	-2
COc1ccc(NC(=O)c2csc(C)c2)cc1OC	0%	244%	-3%	30*	12%	25*
O=C(NCc1ccco1)C1CCN(c2nc3ccccc3n2Cc2ccccc2F)CC1	-65%	-26%	8%	2	·	22*
Cc1ccc(S(=O)(=O)Cn2nnnc2C(C(C)C)N2CCN(Cc3ccco3)CC2)cc1 (stereo unspecified)	-13%	10%	2%	-26	10µM*	-5
COc1ccc(-c2csc(-n3cccn3)n2)cc1	-10%	194%	-3%	66*	87%	62*
CC(=O)c1ccc(N=C2SCCCN2C(=O)C2CCCC2)cc1	·	-13%	-1%	31	10%	16
COC(=O)C1=C(C)N(C)C(=O)NC1c1ccccc1 (stereo unspecified)	6%	57%	-2%	-12	-6%	-5
CC(CCc1ccccc1)NCc1ccncc1 (stereo unspecified)	-10%	-14%	2%	6	1%	10
COc1ccccc1/C=C1/SC(=S)N(CCC(=O)Nc2cccnc2)C1=O	9%	?	?	10*	16%	36*
CCC[C@@H](CN[C@@H](CNC)C(C)C)NCCCCc1ccccc1	-4%	12µM*	-2%	-6	?	-3
COc1ccc(N=c2scc(-c3ccc(S(=O)(=O)N4CCOCC4)cc3)n2CCCO)cc1	-51%	-16%	2%	-3	12µM*	2
Cc1c(C(=O)Nc2nnc(C3CC3)s2)oc2ccccc12	·	177%	0%	·	281%	·
O=C1CC[C@@H](C(=O)N[C@@H](Cc2cnc[nH]2)C(=O)N[C@@H](Cc2c[nH]c3ccccc23)C(=O)N[C@@H](CO)C(=O)N[C@@H](Cc2ccc(O)cc2)C(=O)O)N1	·	·	·	-2	·	20
COc1cc(-c2nc(-c3ccc4c(c3)-c3ccccc3S4(=O)=O)c(-c3ccccc3)[nH]2)cc(OC)c1OC	28%	2%	2%	33	1.9µM*	6
COc1ccc2nc3c(c(-c4ccccc4)c2c1)CCC3	-20%	?	10%	9	12%	12
Cc1ccc(S(=O)(=O)NCC(c2ccccc2)N2CCN(CCC#N)CC2)cc1 (stereo unspecified)	-1%	·	24%	3	?	-3
SMILES	NS1 inh	Pf growth 96h	SARS PLP yeast	Shiga inhibitor	Pf growth 48h	CHX counter
CCn1c(=O)n(CC)c2cc(N3CCCC3)c(NC(=O)c3ccccc3F)cc21	-6%	1.3µM*	7%	6	?	-3
C/C(=N\NC(=S)NCc1ccccc1)c1ccccc1	-25%	-3%	-29%	+	21%	28*
COc1ccc(CNC(=O)C2CC(c3cccc([N+](=O)[O-])c3)=NO2)cc1 (stereo unspecified)	-47%	131%	4%	38*	78%	36*
O=C(COC(=O)CSc1ccc2ccccc2c1Br)NC1CC1	·	14%	-2%	-20	?	-2
CCOc1ccccc1NC(=O)C1CCCN1S(=O)(=O)c1ccccc1C(F)(F)F (stereo unspecified)	·	?	0%[6.58 µM]	·	8.3µM*	·
CNC(=S)N(CCc1c(C)[nH]c2ccc(OC)cc12)Cc1cc(OC)c(OC)c(OC)c1	17%	15µM*	25%	-11	10µM*	-1
CCOC(=O)C1CCN(c2c(N3CCCCCC3)c(=O)c2=O)CC1	-4%	10µM*	3%	-9	12%	9
CCOc1ccc(C(C(=O)NCC2CCCO2)N(Cc2cccc(OC)c2)C(=O)c2snc(C(N)=O)c2N)cc1 (stereo unspecified)	-9%	?	-4%	-6	13µM*	-4
Cc1cccc(N=C2NC(=O)/C(=C3/C(=O)N(C)c4ccccc43)S2)c1C	-50%	38%	-4%	-13	15%	-7
Cc1ccc(C)c(/C(O)=C2\C(=O)C(=O)N(CCCN(C)C)C2c2cccnc2)c1 (stereo unspecified)	-9%	·	·	·	·	·
COc1ccc(S(=O)(=O)N2CCCc3ccccc32)cc1[N+](=O)[O-]	-2%	-1%	-1%	-8	1%[0.00184 µM]	-5
CN1C(=O)SC(Nc2ccccc2C(=O)O)C1=O (stereo unspecified)	-7%	1.3µM*	4%	1	6%	-2
CC(C)(C)C(=O)N1CCN(c2nc3ccc(Br)cc3s2)CC1	-10%	27%	?	31*	31%	23*
CC(=O)c1ccc(NC(=O)N2CCCC(C(=O)c3ccc4c(c3)OCO4)C2)cc1 (stereo unspecified)	-3%	?	-2%	53*	38%	16*
CC(C)(C)N(Cc1ccccc1)C(=O)COC(=O)CN1C(=O)C2CC=CCC2C1=O (stereo unspecified)	-1%	28%	2%	3	3%	0
Cc1ccccc1OCCC(=O)Nc1ccccc1C(=O)N1CCCCC1	·	34%	-1%	·	?	·
COc1ccc2cc3c(nc2c1)OCC3	-17%	0%	-1%	102*	39%	20*
CN1CCN(CC(=O)c2cc(C(C)(C)C)c(O)c(C(C)(C)C)c2)CC1	?	11%	-1%	·	?	-1
O=C(Nc1ccc(C(=O)N2CCCc3ccccc32)cc1)c1cccs1	-12%	-28%	-6%	12	-27%	-1
O=C(CN1CCN(Cc2ccccc2F)C1=O)NCc1ccco1	4%	13µM*	4%	-7	·	-4
COc1ccc2cc(C(=O)Nc3ccccc3)sc(=O)c2c1OC	-9%	?	-2%	34*	-7%	43*
CCNC(=O)/C=C1\NC(C)(C)Cc2c1ccc1ccccc21	-11%	?	-11%	-9	·	0
CCn1c(SCC(=O)NC2CC2)nnc1-c1csc(C)c1	-1%	?	-2%	4	28%	-2
